# For some of these results: Measured potencies and affinities stand elsewhere. Inconclusive results are not listed. Values without a mark were called inactive. The list shows a part of the results. Active and inactive are the calls of the source. Unless noted, no rule for the calls is given here.
# How the values were obtained:
# [1] = small-molecule DNA binding by polarization – biochemical, fluorescence polarization, cherry-pick, counter-screen for EWS/Fli inhibitor project, dose response (AID 720586;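 active = fitted curve reaches a 35% signal fall AC35 below twice the sample's top valid tested dose, actives reach about 48 µM in these data; inactive = the rest, including activity in the rising direction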;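 also: lower polarization ratio signals compound binding to DNA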)
# [2] = IOSE-T80 viability loss, PAX8-independent line – cell-based, cherry-pick, selectivity assay for PAX8 inhibitor project, dose response (AID 687032;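 active = fitted half-maximal concentration for viability loss no higher than twice the top valid dose, in every repeat run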;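 also: cells exposed to compound for 96 h before reading; 0% = neutral control wells and -100% = 2 µM mitoxantrone kill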)
# [3] = general cell-killing toxicity readout – plate reader, dry powder samples, cytotoxicity control for PAX8 inhibitor project, dose response (AID 743021)
# [4] = toxicity toward immortalized ovarian surface epithelium – cell-based, plate reader, dry powder samples, cytotoxicity control for PAX8 inhibitor project, dose response (AID 743045);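 also: 0% = neutral control median and -100% = positive control median; more negative values mean more cell killing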
# [5] = CMV-driven luciferase expression suppression in HEK293 – cell-based, luminescence, dry powder, counter-screen for Pax8 inhibitor project, dose response (AID 743020;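 active = signal-lowering compounds whose fitted half-maximal concentration is at or below twice the top tested dose in every run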;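 also: HEK293 cells stably expressing the CMV luciferase reporter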)
# [6] = A2780 cell killing – plate reader, dry powder samples, cytotoxicity control, dose response (AID 743046);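 also: 0% = neutral control wells and -100% = cytotoxic reference compound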
# [7] = OVCAR8 cell viability loss – plate reader, dry powder samples, PAX8 project, dose response (AID 743197)
# [8] = IGROV1 cell killing – plate reader, dry powder samples, PAX8 inhibitor project, dose response (AID 743043);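 also: more negative means fewer viable cells or more cytotoxicity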
# [9] = OVCAR-3 cell viability loss – plate reader, dry powder samples, PAX8 inhibitor project, dose response (AID 743044); conditions: max activity: at 35 µM, hits give low values unless noted
# [10] = toxicity toward HepG2 liver cells – cell-based, plate reader, cherry-pick, antagonist series, cytotoxicity control, dose response (AID 743416);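 also: 0% = neutral control wells and -100% = positive control wells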
# [11] = A549 cell cytotoxicity, dose response, cytotoxicity control, plate reader, cherry-pick, antagonist series (AID 743412);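 also: 0% = neutral control wells and -100% = positive control wells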
smiles,measurement,setting,value
CCOc1cc2[nH]c(=S)n(Cc3ccc(C(=O)N4CCN(C)CC4)cc3)c(=O)c2cc1OCC,AC35,[1],inactive
C[C@@H]1CCCCO[C@H](CN(C)Cc2ccc(C(F)(F)F)cc2)[C@@H](C)CN([C@@H](C)CO)C(=O)c2cc(NC(=O)Nc3ccc(F)cc3)ccc2O1,outcome,[2],inactive
same,outcome,[3],inactive
same,outcome,[4],inactive
C[C@H]1CN([C@@H](C)CO)C(=O)Cc2cc(NC(=O)C3CC3)ccc2O[C@H]1CN(C)S(=O)(=O)c1ccc(Cl)cc1,AC35,[1],inactive
C[C@@H]1CCCCO[C@H](CN(C)Cc2ccc(C(F)(F)F)cc2)[C@@H](C)CN([C@@H](C)CO)C(=O)c2cc(NC(=O)Cc3ccccc3)ccc2O1,outcome,[2],inactive
same,outcome,[5],inactive
same,outcome,[3],inactive
same,outcome,[4],inactive
same,outcome,[6],inactive
same,outcome,[7],inactive
C[C@@H]1CN([C@@H](C)CO)C(=O)Cc2cc(NC(=O)CCCCCC(=O)Nc3ccccc3N)ccc2O[C@@H]1CN(C)Cc1ccc(C(F)(F)F)cc1,outcome,[2],inactive
same,outcome,[5],inactive
same,outcome,[8],inactive
same,outcome,[4],inactive
same,outcome,[6],inactive
C[C@H](CO)N1C[C@H](C)[C@@H](CN(C)C(=O)c2ccc3c(c2)OCO3)Oc2cc(C#Cc3ccccc3F)ccc2S1(=O)=O,outcome,[2],inactive
same,outcome,[3],inactive
same,outcome,[8],inactive
same,max activity,[9],-4.28%
same,outcome,[4],inactive
same,outcome,[6],inactive
same,outcome,[7],inactive
C[C@@H]1CCCCO[C@H](CN(C)Cc2ccc(Cl)c(Cl)c2)[C@@H](C)CN([C@@H](C)CO)C(=O)c2cc(NC(=O)Nc3ccccc3)ccc2O1,outcome,[2],inactive
same,outcome,[3],inactive
same,outcome,[8],inactive
same,max activity,[9],"15.8% [at 0.26 µM, hits give low values]"
same,outcome,[4],inactive
same,outcome,[6],inactive
same,outcome,[7],inactive
COc1ccc(/C=C2\SC(=S)N(CCCC(=O)NC3CCCC3)C2=O)cc1OC,AC35,[1],inactive
CCCC#Cc1ccc([C@@H]2[C@@H](C#N)N(C(=O)C3CCCCC3)[C@H]2CO)cc1,outcome,[2],inactive
same,outcome,[5],inactive
same,outcome,[8],inactive
same,outcome,[4],inactive
same,outcome,[6],inactive
COc1cccc(-c2ccc3c(c2)[C@H]2[C@H](CCN2S(=O)(=O)c2ccccc2F)[C@@H](CO)N3)c1,outcome,[2],inactive
same,outcome,[5],inactive
same,outcome,[3],inactive
same,outcome,[4],inactive
same,outcome,[6],inactive
COc1cc(-c2cnc3c(NC=O)cc(-c4cccc(NC(C)=O)c4)cn23)cc(OC)c1OC,outcome,[2],inactive
same,outcome,[3],inactive
COc1ccc(S(=O)(=O)Nc2ccc3c(c2)C(=O)N([C@@H](C)CO)C[C@H](C)[C@@H](CN(C)C(=O)Nc2ccc(F)cc2)OCCCC[C@H](C)O3)cc1,outcome,[2],inactive
same,outcome,[5],inactive
same,outcome,[8],inactive
same,max activity,[9],-15.3%
same,outcome,[4],inactive
same,outcome,[6],inactive
same,outcome,[7],inactive
Cc1ccc(C)c(S(=O)(=O)N2CCN(c3ncnc4sccc34)CC2)c1,AC35,[1],inactive
O=C(Nc1cccc(F)c1)N1CCCCN2[C@H](CO)[C@@H](c3ccc(C#Cc4ccccc4)cc3)[C@H]2C1,outcome,[2],inactive
same,outcome,[5],inactive
same,outcome,[6],inactive
same,outcome,[7],inactive
C[C@@H]1CN([C@H](C)CO)C(=O)c2cc(NC(=O)Nc3ccccc3)ccc2O[C@@H](C)CCCCO[C@H]1CN(C)Cc1ccc(C(F)(F)F)cc1,outcome,[2],inactive
same,outcome,[5],inactive
same,outcome,[3],inactive
same,outcome,[6],inactive
same,outcome,[7],inactive
COC(=O)C[C@@H]1CC[C@@H]2[C@H](COc3ccc(NC(=O)c4cccc(F)c4)cc3C(=O)N2C)O1,AC35,[1],inactive
C[C@H](CO)N1C[C@H](C)[C@@H](CN(C)S(=O)(=O)c2ccc(-c3ccccc3)cc2)OCc2cn(nn2)CCCC1=O,outcome,[2],inactive
same,outcome,[5],inactive
same,outcome,[8],inactive
same,max activity,[9],-33.1%
same,outcome,[4],inactive
same,outcome,[6],inactive
same,outcome,[7],inactive
O=C(CN1C(=O)c2ccccc2S1(=O)=O)c1ccc2c(c1)OCCO2,outcome,[2],inactive
same,outcome,[5],inactive
same,outcome,[3],inactive
same,outcome,[10],inactive
C[C@@H]1CN([C@H](C)CO)C(=O)c2cc(NC(=O)Nc3ccccc3)ccc2O[C@@H](C)CCCCO[C@@H]1CN(C)Cc1ccc(Cl)c(Cl)c1,outcome,[2],inactive
same,outcome,[8],inactive
O=C(Nc1ccc(F)cc1)N1CC(=O)N2[C@@H](CO)[C@H](c3ccc(-c4ccc(F)cc4)cc3)[C@@H]2C1,outcome,[2],inactive
same,outcome,[3],inactive
same,outcome,[8],inactive
same,outcome,[6],inactive
COc1ccccc1C#Cc1ccc2c(c1)O[C@@H](CN(C)Cc1ccncc1)[C@H](C)CN([C@@H](C)CO)S2(=O)=O,outcome,[2],inactive
same,outcome,[5],inactive
same,outcome,[8],inactive
same,max activity,[9],"20.3% [at 8 µM, hits give low values]"
same,outcome,[4],inactive
same,outcome,[6],inactive
C[C@@H]1CN([C@H](C)CO)C(=O)c2cc(NC(=O)Nc3ccc(F)cc3)ccc2O[C@@H](C)CCCCO[C@H]1CN(C)Cc1ccc(C(F)(F)F)cc1,outcome,[2],inactive
same,outcome,[3],inactive
same,outcome,[8],inactive
same,outcome,[4],inactive
same,outcome,[6],inactive
same,outcome,[7],inactive
Cc1ccc(Cl)cc1N1CCN(C(=O)c2noc(C)c2[N+](=O)[O-])CC1,outcome,[5],inactive
COc1cc(OC)c2c(-c3cccc(-c4ccc(OC)c(F)c4)c3)cc(=O)oc2c1,outcome,[5],inactive
same,outcome,[3],inactive
COc1ccc(OC)c(Cc2cnc3nc(N)nc(N)c3c2C)c1,AC35,[1],inactive
C(=Cc1cnc2ccccc2n1)c1ccc2c(c1)OCO2,outcome,[5],inactive
O=C(CCl)N(Cc1ccccc1)c1ccccc1,outcome,[5],inactive
COc1ccc(F)cc1-c1cc(NC=O)c2ncc(-c3cc(OC)c(OC)c(OC)c3)n2c1,outcome,[5],inactive
same,outcome,[3],inactive
CCn1c(/C=N/NC(=O)c2ccc(OC)cc2)nc2ccccc21,AC35,[1],inactive
COc1ccc(Nc2ncnc3ccc(Br)cc23)c(OC)c1,AC35,[1],inactive
COCCn1c(C)cc(C2=NNC(=NC3CC3)SC2)c1C,outcome,[5],inactive
Cc1ccc(NC(=O)Cn2ncc(Cl)c(Cl)c2=O)cc1S(=O)(=O)N1CCCCC1,outcome,[5],inactive
same,outcome,[3],inactive
C(=N\Nc1ccc2ccccc2n1)/c1ccc2c(c1)OCO2,AC35,[1],inactive
Nc1nc(=S)c2[nH]cnc2[nH]1,outcome,[5],inactive
Cn1ncc2c(O/N=C(\N)c3ccc(C(F)(F)F)cc3)ncnc21,outcome,[5],inactive
O=C(Nc1ccc(N2CCN(C(=O)c3ccccc3)CC2)cc1)c1ccc([N+](=O)[O-])o1,outcome,[5],inactive
same,outcome,[3],inactive
CCC(C)Cn1c(O)cc2nn(-c3nc4ccccc4s3)c(=O)c-2c1C (stereo unspecified),AC35,[1],48.3 µM (active)
COc1ccccc1C(=O)Nc1nc2ccccc2[nH]1,outcome,[5],inactive
Cc1ccc(S(=O)(=O)Nc2ccc3c(c2)C(=O)N([C@@H](C)CO)C[C@@H](C)[C@@H](CN(C)Cc2ccc(C(=O)Nc4ccccc4N)cc2)O3)cc1,AC35,[1],inactive
CCOC(=O)c1c(C)[nH]c2c1-c1ccccc1C(=O)C2=O,outcome,[5],inactive
CC(=O)Nc1ccc(S(=O)(=O)Nc2ccc(N3CCCCC3)cc2)cc1,AC35,[1],inactive
S=c1sc2c(Cl)ncnc2n1-c1ccccc1,outcome,[5],inactive
N#C[C@@H]1[C@H](c2ccc(C#Cc3cccc(F)c3)cc2)[C@@H](CO)N1C(=O)C1CCCC1,AC35,[1],inactive
same,outcome,[11],inactive
C=C(C)c1nc(Oc2ccccc2)nc(Oc2ccccc2)n1,outcome,[5],inactive
same,outcome,[3],inactive
Cc1noc(C)c1NC(=O)Nc1ccc2c(c1)CC(=O)N([C@@H](C)CO)C[C@@H](C)[C@@H](CN(C)Cc1ccc(Cl)c(Cl)c1)O2,AC35,[1],inactive
Nc1nnnn1/N=C/C(Br)=C/c1ccccc1,outcome,[5],inactive
same,outcome,[3],inactive
Cc1nc(Nc2nc(CSc3nc4ccccc4[nH]3)cc(=O)[nH]2)nc2ccccc12,outcome,[5],inactive
same,outcome,[3],inactive
CC1(Cc2ccc(OC(F)(F)F)cc2)C(=O)Nc2ccc(S(=O)(=O)NC3CCCCC3)cc21 (stereo unspecified),outcome,[5],inactive
same,outcome,[3],inactive
O=C(NC1CCCCC1)C(c1cccnc1)N(C(=O)CCl)c1ccc(F)cc1 (stereo unspecified),outcome,[5],inactive
Cc1ccc(NC(=O)CN(C)C(=O)Cn2ncc(Cl)c(Cl)c2=O)cc1,outcome,[5],inactive
same,outcome,[3],inactive
CN(CCO)c1ccc(/C=N/Nc2nncc3ccccc23)cc1,AC35,[1],inactive
N#Cc1ccc(-c2ccc(C3[C@@H]4CN(C(=O)C5CC5)C[C@H]3N4)cc2)cc1 (stereo partly specified),outcome,[5],inactive
same,outcome,[3],inactive
COc1ccc(/C=N/NC(=O)c2[nH]c3ccc(Br)cc3c2-c2ccccc2)cc1,outcome,[5],inactive
same,outcome,[3],inactive
Cc1cnc(NC(=O)c2ccc3c(c2)OCCO3)s1,outcome,[5],inactive
COc1ccc(-c2nc3c(s2)CCc2onc(-c4ccc(OC)cc4)c2-3)cc1,AC35,[1],inactive
OCCN1CCN(C(=S)c2ccc(-c3ccccc3)cc2)CC1,AC35,[1],inactive
C[C@H](CO)N1C[C@H](C)[C@H](CN(C)CC2CCCCC2)Oc2ccc(NC(=O)CCCCCC(=O)Nc3ccccc3N)cc2CC1=O,AC35,[1],inactive
CCOc1ccc(C(=O)C(CCC(CN(C)C)C(=O)c2ccc(OCC)cc2)CN(C)C)cc1 (stereo unspecified),outcome,[5],inactive
Cc1cccc(N(Cc2cc(=O)[nH]c3ccccc23)C(=O)CCl)c1,outcome,[5],inactive
O=C(NCc1cc(C(F)(F)F)ccc1Cl)c1cccc2c1C(=O)c1ccc(N3CCC(N4CCCCC4)CC3)cc1S2(=O)=O,outcome,[5],inactive
C[C@H](CO)N1C[C@H](C)[C@H](CN(C)Cc2ccc(C(F)(F)F)cc2)Oc2ccc(NC(=O)CCCCCC(=O)Nc3ccccc3N)cc2CC1=O,AC35,[1],inactive
O=C(Nc1ccccc1)NN(C(=O)CCl)c1ccccc1,outcome,[5],inactive
same,outcome,[3],inactive
N#C[C@@H]1[C@H](c2ccc(C#CC3CCCCC3)cc2)[C@H](CO)N1S(=O)(=O)c1ccccc1,outcome,[5],inactive
same,outcome,[3],inactive
same,outcome,[4],inactive
same,outcome,[6],inactive
same,outcome,[7],inactive
C[C@H](O)[C@@H]1CN2CCc3c([nH]c4ccc(-c5ccc6c(c5)OCO6)cc34)[C@@H]2C[C@@H]1N(C)C(=O)NC1CCCCC1,outcome,[3],inactive
C[C@@H]1CN([C@@H](C)CO)C(=O)Cc2cc(NC(=O)NC3CCCCC3)ccc2O[C@@H]1CN(C)Cc1ccc(-c2ccccc2)cc1,outcome,[5],inactive
same,outcome,[3],inactive
same,outcome,[8],inactive
same,max activity,[9],0% [hits give low values]
same,outcome,[4],inactive
same,outcome,[7],inactive
Cc1ccc(S(=O)(=O)CC(CN2CCCCC2)N2CCCCC2)cc1 (stereo unspecified),outcome,[5],inactive
same,outcome,[3],inactive
same,outcome,[9],inactive
same,outcome,[4],inactive
same,outcome,[6],inactive
C[C@@H]1CCCCO[C@@H](CN(C)S(=O)(=O)c2ccc(Cl)cc2)[C@H](C)CN([C@H](C)CO)C(=O)c2cc(NS(=O)(=O)c3ccc(F)cc3)ccc2O1,outcome,[5],inactive
same,outcome,[3],inactive
same,max activity,[9],"22.4% [at 2.1 µM, hits give low values]"
same,outcome,[4],inactive
same,outcome,[6],inactive
same,outcome,[7],inactive
Cc1nc2sc(C(c3ccco3)N3CCN(C(c4ccccc4)c4ccccc4)CC3)c(O)n2n1 (stereo unspecified),outcome,[5],inactive
same,outcome,[3],inactive
same,outcome,[4],inactive
same,outcome,[6],inactive
CN1c2ccccc2N(C)C1(C)c1ccccc1,outcome,[3],inactive
CSC(=Nc1ccccc1)N=C(SCc1ccccc1)N(C)C,outcome,[3],inactive
Cc1ccccc1CNC(=O)C1CCCN(c2nnc(C)c3c(C)n(-c4ccccc4)nc23)C1 (stereo unspecified),outcome,[5],inactive
same,outcome,[3],inactive
same,outcome,[6],inactive
COc1ccc(C)cc1NS(=O)(=O)c1ccc(-c2cnc(C3CC3)o2)cc1,outcome,[3],inactive
C[C@@H]1CCCCO[C@@H](CN(C)C(=O)Nc2cccc3ccccc23)[C@H](C)CN([C@H](C)CO)C(=O)c2cc(NS(=O)(=O)c3ccc(F)cc3)ccc2O1,outcome,[5],inactive
same,outcome,[3],inactive
same,max activity,[9],"12.2% [at 0.26 µM, hits give low values]"
same,outcome,[4],inactive
same,outcome,[6],inactive

# Source: PubChem BioAssay
